# Experimental data as given in PubChem BioAssay (EPA / NIEHS).
# Active and inactive are the calls of the source. The calls were made as follows: active = hit-call score of the fitted dose curve at least 0.9, where 1 is the maximum; inactive = score below 0.9.
# Key:
# [1] = CCTE_Harrill_HTTr_Viability_MCF7: CCTE's 6-hour Cell Viability Assessment for the High-Throughput Transcriptomics (HTTr) Platform, in MCF-7 cells cultured in DMEM + 10% fetal bovine serum, Harrill Lab (AID 2284010)
# Method in brief: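 PI exclusion, high-content imaging; 8-pt dilution series, 6 h exposure; bidirectional fit vs DMSO (neg. ctrl/baseline); gain of signal = loss of membrane integrity.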
# [2] = CCTE_Harrill_HTTr_Apoptosis_MCF7: CCTE's 6-hour Apoptosis Assessment for the High-Throughput Transcriptomics (HTTr) Platform, in MCF-7 cells cultured in DMEM + 10% fetal bovine serum, Harrill Lab (AID 2284011)
# Method in brief: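 Cells are dosed with test chemicals at eight concentrations and imaged 6 hours later for caspase-3/7 activity using a green fluorogenic detection reagent. Activity is fitted in both directions against DMSO controls.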
SMILES,outcome [1],outcome [2]
CN1[C@@H]2CC(OC(=O)[C@H](CO)c3ccccc3)C[C@H]1[C@@H]1O[C@@H]12 (stereo not given in full),inactive,inactive
CCN(CC)CCOC(=O)c1ccc(N)cc1,inactive,inactive
CCCCN,inactive,inactive
C=CCOc1nc(OCC=C)nc(OCC=C)n1,inactive,inactive
N#Cc1ccccc1,inactive,inactive
